Here are results for 34 molecules from PubChem BioAssay (NCI).

The panel holds about 83,000 compounds, 20% with a hit somewhere; the sample as a whole holds those more often.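 Treatment: one concentration, 48 hours, 96-well format. Scoring: percent growth, with anything below 10 considered active.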 Activity calls are given as the source filed them.

In this experiment the test system is HL-60(TB) leukemia. Description: NCI-60 one-dose screen, 48 h (100 = growth as untreated, 0 = no growth, -100 = all killed). The settings on record: 10 µM unless noted.
In the case of `Nc1c(C(=O)Nc2ccc(C(F)(F)F)cc2)sc2nc(-c3cnccn3)cc(-c3cccs3)c12`, the growth is 51.9% (inactive).

As for `Cc1ccc(-n2c(/C=C3\C(=O)Nc4ccccc43)ccc2CO)cc1`, the growth was 25.4% (inactive).

On to `Cn1ccnc1C(=O)/C=C/c1ccc(NC(=O)c2c(F)c(F)c(F)c(F)c2F)cc1`, for which the growth is 78.3% (inactive).

For `C=CCn1c(SCC(=O)c2ccccc2)nnc1-c1c[nH]c2ccccc12`, the growth is 95.6% (inactive).

Regarding `COc1ccc(C(C)=C(c2ccc(OCCN3CCCCCC3)cc2)c2ccc(OCCN3CCCCCC3)cc2)cc1`, the growth is -46.9% (active).

Consider `Cc1ccc(-n2cc(/C=C/C(=O)c3ccc(O)cc3)c(-c3ccc(S(C)(=O)=O)cc3)n2)cc1`, for which the growth was 27.5% (inactive).

Take `O=C(Nc1ccc(N=Cc2c(O)[nH]c3ccccc23)cc1)Nc1nccs1`: the growth was 42% (inactive).

Consider `CS(=O)(=O)c1nccc(-c2c(-c3ccc(F)c(OCCc4ccc(F)cc4)c3)nc3sccn23)n1`, for which the growth was -12.1% (active).

On to `CCCCCc1ccc(S(=O)(=O)Nc2cccc(-c3csc(NC(=O)CCCCCN4CCN(CCO)CC4)n3)c2)cc1`, for which the growth is 63.4% (inactive).

As to `CCOC(=O)c1c(NC(=O)c2cccc(C(F)(F)F)c2)sc2c1CCC(=O)C2`, the growth is 37.7% (inactive).

Take `Clc1cccc(/C=N/Nc2nc(N/N=C/c3cccc(Cl)c3Cl)nc(N3CCCCC3)n2)c1Cl`: the growth was 106% (inactive).

As to `C[C@@H](Nc1c(C#N)cnc2ccc(-c3cnc(N)nc3)cc12)c1ccccc1`, the growth was 8.49% (active).

Regarding `Cc1nn(-c2ccccc2)cc1/C=N/Nc1nc(Nc2ccccc2)nc(Nc2ccc(S(N)(=O)=O)cc2)n1`, the growth was 4% (active).

For `CN1CCN(c2ccc(/C=N/Nc3nc4ccccc4c(=O)n3-c3ccccc3)cc2)CC1`, the growth is 113% (inactive).

`O=[N+]([O-])c1ccc(NC(=S)NNC(=S)Nc2ccc(Br)cc2)cc1`: the growth is 93.1% (inactive).

Regarding `CCN1C(=O)N(CC)C2SC(N/N=C/c3ccccc3F)=NC21` (centres undefined), the growth was 0.098% (active).

As to `Brc1ccccc1/C=N/Nc1nc(N/N=C/c2ccccc2Br)nc(N2CCOCC2)n1`, the growth was 80.5% (inactive).

For the molecule `CC(=O)OC[C@@]12Oc3c(cccc3-c3ccc(O)c4c3O[C@]3(COC(C)=O)C(=C4O)C(=O)C[C@H](C)[C@@H]3OC(C)=O)C(O)=C1C(=O)C[C@H](C)[C@@H]2OC(C)=O`, the growth is -46.3% (active).

`CCOC(=O)c1c(NCC(=O)Nc2cccc([N+](=O)[O-])c2)sc(C(C)=O)c1C`: the growth was -18.4% (active).

In the case of `Cc1ccc(-c2cc3nc(C(Cl)Cl)nc(-c4ccco4)n3n2)cc1`, the growth is -11.9% (active).

For `COc1ccc(NC2=C(Cl)C(=O)C(C)=C(C)C2=O)cc1OC`, the growth is 88.4% (inactive).

Regarding `COc1cc(-c2ccc3ncnc(NC(C)c4ccccc4)c3c2)cnc1OC` (centres undefined), the growth was 43.2% (inactive).

For the molecule `C=C(C=O)[C@@H]1CC[C@]2(C(=O)O)CC[C@]3(C)C(CC[C@@H]4[C@@](C)(CCC#N)[C@H](C(=C)C=O)CC[C@]43C)[C@@H]12` (some centres undefined), the growth was 2.63% (active).

As for `C/C(=C(/c1ccc(O)cc1)c1ccc(OCCN(C)C)cc1)c1ccc(Cl)cc1`, the growth was 21.8% (inactive).

Consider `O=C(CSc1nc2ccccc2c(=O)n1-c1ccccc1)Nc1ccc(S(=O)(=O)Nc2nccs2)cc1`, for which the growth is 78.7% (inactive).

As for `COCCNc1ccc2ncc(C#Cc3cncc(C(=O)Nc4ccc(CN5CCN(C)CC5)c(C(F)(F)F)c4)c3)n2n1`, the growth is 0.694% (active).

Take `COc1ccc(N/N=C/c2c(-c3ccc(S(C)(=O)=O)cc3)nc3ccccn23)cc1`: the growth was 39.4% (inactive).

With `COc1cc(/C=C/C(=O)c2ccc(F)cc2)ccc1Oc1nc(NCCO)nc(N2CCOCC2)n1`, the growth was 39.8% (inactive).

In the case of `O=c1oc2ccc(-c3ccc(F)cc3F)cc2c(=O)n1-c1cccc(C(F)(F)F)c1`, the growth is -32.7% (active).

Consider `O=C(NCc1ncc[nH]1)c1ccc(-c2nc3ccc4[nH]ncc4c3c3c2CCCC3)cc1`, for which the growth is -24.7% (active).

For `CC1(C)CC[C@]2(C(=O)N3CCCNCC3)CC[C@]3(C)C(=CC[C@@H]4[C@@]5(C)CCC(=O)C(C)(C)[C@@H]5CC[C@]43C)[C@H]2C1`, the growth was 104% (inactive).

As for `N#Cc1cnc2ccc(-c3cnc4n[nH]nc4c3)cc2c1N1CCc2cc(F)c(Cl)cc21`, the growth was 20.2% (inactive).

Regarding `C[C@H](Nc1ncnc2ccc(-c3cnc(Cl)c(NS(C)(=O)=O)c3)cc12)c1ccccc1`, the growth was -17.6% (active).

Turning to `CC[C@H](CC[C@@H](C)[C@H]1CC[C@H]2[C@@H]3CC(=O)C4=CC(=O)/C(=C/c5ccc([N+](=O)[O-])cc5)C[C@]4(C)[C@H]3CC[C@]12C)C(C)C`, the growth was 83.5% (inactive).
